Laboratory results from article PMC11006913.

Target: CRX (Homo sapiens, UniProt O43186 26-111)
Assay: PBM; 200 nM protein, PBS
Settings: dsDNA, one strand shown

Chain of CRX (Homo sapiens, UniProt O43186 26-111) (O43186 26-111): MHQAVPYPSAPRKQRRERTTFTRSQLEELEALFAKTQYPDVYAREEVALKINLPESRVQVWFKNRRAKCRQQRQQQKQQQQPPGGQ

| Sequence | binding signal |
| --- | --- |
| ATTTAAGA | 11.1 upbm affinity estimate (log intensity, higher = more binding, comparable within an allelic series) |
| GACCGAAC | 7.97 upbm affinity estimate (log intensity, higher = more binding, comparable within an allelic series) |
| ACACTACC | 8.32 upbm affinity estimate (log intensity, higher = more binding, comparable within an allelic series) |
| GAACGCCC | 8.05 upbm affinity estimate (log intensity, higher = more binding, comparable within an allelic series) |
| ACACGCCC | 8.11 upbm affinity estimate (log intensity, higher = more binding, comparable within an allelic series) |
| AGTGTGTC | 8.28 upbm affinity estimate (log intensity, higher = more binding, comparable within an allelic series) |
| AAGTAATA | 10.4 upbm affinity estimate (log intensity, higher = more binding, comparable within an allelic series) |
| AATCCAAC | 10.9 upbm affinity estimate (log intensity, higher = more binding, comparable within an allelic series) |
| GAAGTTCC | 8.51 upbm affinity estimate (log intensity, higher = more binding, comparable within an allelic series) |
| GCTATTTA | 10.3 upbm affinity estimate (log intensity, higher = more binding, comparable within an allelic series) |
| CGAACCTC | 8.5 upbm affinity estimate (log intensity, higher = more binding, comparable within an allelic series) |
| CCTGGTGC | 8.29 upbm affinity estimate (log intensity, higher = more binding, comparable within an allelic series) |
| CGGGTCAC | 7.89 upbm affinity estimate (log intensity, higher = more binding, comparable within an allelic series) |
| ACTAATCT | 13.1 upbm affinity estimate (log intensity, higher = more binding, comparable within an allelic series) |
| ATTAAGCC | 12.8 upbm affinity estimate (log intensity, higher = more binding, comparable within an allelic series) |
| AGATAATC | 12.9 upbm affinity estimate (log intensity, higher = more binding, comparable within an allelic series) |
| CGGATTAC | 13.4 upbm affinity estimate (log intensity, higher = more binding, comparable within an allelic series) |
| CTCTCTCC | 8.11 upbm affinity estimate (log intensity, higher = more binding, comparable within an allelic series) |
| TAAGATTA | 12.8 upbm affinity estimate (log intensity, higher = more binding, comparable within an allelic series) |
| GGCGTCCC | 8.17 upbm affinity estimate (log intensity, higher = more binding, comparable within an allelic series) |

| Sequence | binding signal |
| --- | --- |
| CGAGCACG | 8.2 upbm affinity estimate (log intensity, higher = more binding, comparable within an allelic series) |
| AATCACTA | 10.3 upbm affinity estimate (log intensity, higher = more binding, comparable within an allelic series) |
| CACGGCGA | 8.27 upbm affinity estimate (log intensity, higher = more binding, comparable within an allelic series) |
| ACGCCACG | 8.27 upbm affinity estimate (log intensity, higher = more binding, comparable within an allelic series) |
| ACGGTCCG | 8.25 upbm affinity estimate (log intensity, higher = more binding, comparable within an allelic series) |
| GGTCGAAC | 8.09 upbm affinity estimate (log intensity, higher = more binding, comparable within an allelic series) |
| AGAAGGAG | 8.23 upbm affinity estimate (log intensity, higher = more binding, comparable within an allelic series) |
| TGCGTCCA | 8.29 upbm affinity estimate (log intensity, higher = more binding, comparable within an allelic series) |
| AAGTATAA | 10.6 upbm affinity estimate (log intensity, higher = more binding, comparable within an allelic series) |
| GTTTAAAA | 9.91 upbm affinity estimate (log intensity, higher = more binding, comparable within an allelic series) |
| GCCAATCC | 10.4 upbm affinity estimate (log intensity, higher = more binding, comparable within an allelic series) |
| CCGTCGCG | 8.16 upbm affinity estimate (log intensity, higher = more binding, comparable within an allelic series) |
| GCTTAAGC | 12.8 upbm affinity estimate (log intensity, higher = more binding, comparable within an allelic series) |
| GAAATCCA | 10.7 upbm affinity estimate (log intensity, higher = more binding, comparable within an allelic series) |
| ACCGCACC | 8.25 upbm affinity estimate (log intensity, higher = more binding, comparable within an allelic series) |
| CGATAATC | 12.8 upbm affinity estimate (log intensity, higher = more binding, comparable within an allelic series) |
| CCGATCAG | 9.74 upbm affinity estimate (log intensity, higher = more binding, comparable within an allelic series) |
| ACTGCAGT | 8.23 upbm affinity estimate (log intensity, higher = more binding, comparable within an allelic series) |
| GGTTGCCA | 8.28 upbm affinity estimate (log intensity, higher = more binding, comparable within an allelic series) |

Target: CRX (Homo sapiens, UniProt O43186 26-111, E42D)
Sequence (O43186 26-111 E42D): as the sequence (O43186 26-111) above, with E17D counted along it
Assay: PBM; 200 nM protein, PBS
Settings: dsDNA, one strand shown

| Sequence | binding signal |
| --- | --- |
| ATTTAAGA | 10.8 upbm affinity estimate (log intensity, higher = more binding, comparable within an allelic series) |
| GACCGAAC | 8.09 upbm affinity estimate (log intensity, higher = more binding, comparable within an allelic series) |
| ACACTACC | 8.19 upbm affinity estimate (log intensity, higher = more binding, comparable within an allelic series) |
| GAACGCCC | 8.12 upbm affinity estimate (log intensity, higher = more binding, comparable within an allelic series) |
| ACACGCCC | 8.24 upbm affinity estimate (log intensity, higher = more binding, comparable within an allelic series) |
| AGTGTGTC | 8.38 upbm affinity estimate (log intensity, higher = more binding, comparable within an allelic series) |
| AAGTAATA | 10.3 upbm affinity estimate (log intensity, higher = more binding, comparable within an allelic series) |
| AATCCAAC | 10.8 upbm affinity estimate (log intensity, higher = more binding, comparable within an allelic series) |
| GAAGTTCC | 8.44 upbm affinity estimate (log intensity, higher = more binding, comparable within an allelic series) |
| GCTATTTA | 10.1 upbm affinity estimate (log intensity, higher = more binding, comparable within an allelic series) |
| CGAACCTC | 8.36 upbm affinity estimate (log intensity, higher = more binding, comparable within an allelic series) |
| CCTGGTGC | 8.25 upbm affinity estimate (log intensity, higher = more binding, comparable within an allelic series) |
| CGGGTCAC | 8.08 upbm affinity estimate (log intensity, higher = more binding, comparable within an allelic series) |
| ACTAATCT | 13.1 upbm affinity estimate (log intensity, higher = more binding, comparable within an allelic series) |
| ATTAAGCC | 12.8 upbm affinity estimate (log intensity, higher = more binding, comparable within an allelic series) |
| AGATAATC | 12.7 upbm affinity estimate (log intensity, higher = more binding, comparable within an allelic series) |
| CGGATTAC | 13.3 upbm affinity estimate (log intensity, higher = more binding, comparable within an allelic series) |
| CTCTCTCC | 8.15 upbm affinity estimate (log intensity, higher = more binding, comparable within an allelic series) |
| TAAGATTA | 12.6 upbm affinity estimate (log intensity, higher = more binding, comparable within an allelic series) |
| GGCGTCCC | 8.13 upbm affinity estimate (log intensity, higher = more binding, comparable within an allelic series) |

| Sequence | binding signal |
| --- | --- |
| CGAGCACG | 8.12 upbm affinity estimate (log intensity, higher = more binding, comparable within an allelic series) |
| AATCACTA | 10.2 upbm affinity estimate (log intensity, higher = more binding, comparable within an allelic series) |
| CACGGCGA | 8.25 upbm affinity estimate (log intensity, higher = more binding, comparable within an allelic series) |
| ACGCCACG | 8.14 upbm affinity estimate (log intensity, higher = more binding, comparable within an allelic series) |
| ACGGTCCG | 8.46 upbm affinity estimate (log intensity, higher = more binding, comparable within an allelic series) |
| GGTCGAAC | 8.11 upbm affinity estimate (log intensity, higher = more binding, comparable within an allelic series) |
| AGAAGGAG | 8.28 upbm affinity estimate (log intensity, higher = more binding, comparable within an allelic series) |
| TGCGTCCA | 8.26 upbm affinity estimate (log intensity, higher = more binding, comparable within an allelic series) |
| AAGTATAA | 10.5 upbm affinity estimate (log intensity, higher = more binding, comparable within an allelic series) |
| GTTTAAAA | 9.79 upbm affinity estimate (log intensity, higher = more binding, comparable within an allelic series) |
| GCCAATCC | 10.3 upbm affinity estimate (log intensity, higher = more binding, comparable within an allelic series) |
| CCGTCGCG | 8.11 upbm affinity estimate (log intensity, higher = more binding, comparable within an allelic series) |
| GCTTAAGC | 12.7 upbm affinity estimate (log intensity, higher = more binding, comparable within an allelic series) |
| GAAATCCA | 10.4 upbm affinity estimate (log intensity, higher = more binding, comparable within an allelic series) |
| ACCGCACC | 8.39 upbm affinity estimate (log intensity, higher = more binding, comparable within an allelic series) |
| CGATAATC | 12.7 upbm affinity estimate (log intensity, higher = more binding, comparable within an allelic series) |
| CCGATCAG | 9.63 upbm affinity estimate (log intensity, higher = more binding, comparable within an allelic series) |
| ACTGCAGT | 8.32 upbm affinity estimate (log intensity, higher = more binding, comparable within an allelic series) |
| GGTTGCCA | 8.39 upbm affinity estimate (log intensity, higher = more binding, comparable within an allelic series) |

Target: CRX (Homo sapiens, UniProt O43186 26-111, R41L)
Sequence (O43186 26-111 R41L): as the sequence (O43186 26-111) above, with R16L counted along it
Assay: PBM; 200 nM protein, PBS
Settings: dsDNA, one strand shown

| Sequence | binding signal |
| --- | --- |
| ATTTAAGA | 10.4 upbm affinity estimate (log intensity, higher = more binding, comparable within an allelic series) |
| GACCGAAC | 8.18 upbm affinity estimate (log intensity, higher = more binding, comparable within an allelic series) |
| ACACTACC | 8.34 upbm affinity estimate (log intensity, higher = more binding, comparable within an allelic series) |
| GAACGCCC | 8.13 upbm affinity estimate (log intensity, higher = more binding, comparable within an allelic series) |
| ACACGCCC | 8.26 upbm affinity estimate (log intensity, higher = more binding, comparable within an allelic series) |
| AGTGTGTC | 8.38 upbm affinity estimate (log intensity, higher = more binding, comparable within an allelic series) |
| AAGTAATA | 10.1 upbm affinity estimate (log intensity, higher = more binding, comparable within an allelic series) |
| AATCCAAC | 10.7 upbm affinity estimate (log intensity, higher = more binding, comparable within an allelic series) |
| GAAGTTCC | 8.28 upbm affinity estimate (log intensity, higher = more binding, comparable within an allelic series) |
| GCTATTTA | 10 upbm affinity estimate (log intensity, higher = more binding, comparable within an allelic series) |
| CGAACCTC | 8.33 upbm affinity estimate (log intensity, higher = more binding, comparable within an allelic series) |
| CCTGGTGC | 8.32 upbm affinity estimate (log intensity, higher = more binding, comparable within an allelic series) |
| CGGGTCAC | 8.09 upbm affinity estimate (log intensity, higher = more binding, comparable within an allelic series) |
| ACTAATCT | 12.7 upbm affinity estimate (log intensity, higher = more binding, comparable within an allelic series) |
| ATTAAGCC | 12.2 upbm affinity estimate (log intensity, higher = more binding, comparable within an allelic series) |
| AGATAATC | 12.7 upbm affinity estimate (log intensity, higher = more binding, comparable within an allelic series) |
| CGGATTAC | 13.3 upbm affinity estimate (log intensity, higher = more binding, comparable within an allelic series) |
| CTCTCTCC | 8.3 upbm affinity estimate (log intensity, higher = more binding, comparable within an allelic series) |
| TAAGATTA | 12.4 upbm affinity estimate (log intensity, higher = more binding, comparable within an allelic series) |
| GGCGTCCC | 8.1 upbm affinity estimate (log intensity, higher = more binding, comparable within an allelic series) |

| Sequence | binding signal |
| --- | --- |
| CGAGCACG | 8.16 upbm affinity estimate (log intensity, higher = more binding, comparable within an allelic series) |
| AATCACTA | 9.96 upbm affinity estimate (log intensity, higher = more binding, comparable within an allelic series) |
| CACGGCGA | 8.27 upbm affinity estimate (log intensity, higher = more binding, comparable within an allelic series) |
| ACGCCACG | 8.23 upbm affinity estimate (log intensity, higher = more binding, comparable within an allelic series) |
| ACGGTCCG | 8.16 upbm affinity estimate (log intensity, higher = more binding, comparable within an allelic series) |
| GGTCGAAC | 8.1 upbm affinity estimate (log intensity, higher = more binding, comparable within an allelic series) |
| AGAAGGAG | 8.25 upbm affinity estimate (log intensity, higher = more binding, comparable within an allelic series) |
| TGCGTCCA | 8.23 upbm affinity estimate (log intensity, higher = more binding, comparable within an allelic series) |
| AAGTATAA | 10.2 upbm affinity estimate (log intensity, higher = more binding, comparable within an allelic series) |
| GTTTAAAA | 9.59 upbm affinity estimate (log intensity, higher = more binding, comparable within an allelic series) |
| GCCAATCC | 10.1 upbm affinity estimate (log intensity, higher = more binding, comparable within an allelic series) |
| CCGTCGCG | 8.14 upbm affinity estimate (log intensity, higher = more binding, comparable within an allelic series) |
| GCTTAAGC | 11.7 upbm affinity estimate (log intensity, higher = more binding, comparable within an allelic series) |
| GAAATCCA | 10.6 upbm affinity estimate (log intensity, higher = more binding, comparable within an allelic series) |
| ACCGCACC | 8.35 upbm affinity estimate (log intensity, higher = more binding, comparable within an allelic series) |
| CGATAATC | 12.7 upbm affinity estimate (log intensity, higher = more binding, comparable within an allelic series) |
| CCGATCAG | 9.48 upbm affinity estimate (log intensity, higher = more binding, comparable within an allelic series) |
| ACTGCAGT | 8.4 upbm affinity estimate (log intensity, higher = more binding, comparable within an allelic series) |
| GGTTGCCA | 8.41 upbm affinity estimate (log intensity, higher = more binding, comparable within an allelic series) |
